# According to PubChem BioAssay (NCI):
# This is part of a sample that, as a whole, favours compounds with a hit. Of some 83,000 tested, about 20% had one in any assay.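 Activity criterion: percent growth below 10, measured after cells in 96-well plates were exposed to a single compound concentration for 48 hours.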 Values without a mark were called inactive. Calls of active or inactive are those of the source.
# What was measured:
# Experiment in all cases: NCI-60 one-dose screen, 48 h (100 = growth as untreated, 0 = no growth, -100 = all killed)
# Conditions in all cases: 10 µM unless noted
# HCT-15 colon = tested on: HCT-15 colon
# HT29 colon = tested on: HT29 colon
# SNB-75 CNS = tested on: SNB-75 CNS
# SNB-19 CNS = tested on: SNB-19 CNS
# U251 CNS = tested on: U251 CNS
# PC-3 prostate = tested on: PC-3 prostate
# SK-MEL-5 melanoma = tested on: SK-MEL-5 melanoma
# UACC-62 melanoma = tested on: UACC-62 melanoma
# LOX IMVI melanoma = tested on: LOX IMVI melanoma
# SK-MEL-28 melanoma = tested on: SK-MEL-28 melanoma
SMILES,growth (HCT-15 colon),growth (HT29 colon),growth (SNB-75 CNS),growth (SNB-19 CNS),growth (U251 CNS),growth (PC-3 prostate),growth (SK-MEL-5 melanoma),growth (UACC-62 melanoma),growth (LOX IMVI melanoma),growth (SK-MEL-28 melanoma)
COc1ccc2[nH]cc(-c3nc(-c4c[nH]c5ccncc45)cs3)c2c1,-10.2% (active),-15.7% (active),76.1%,47.1%,-49.4% (active),42.4%,43.3%,84.2%,-87.4% (active),-88.5% (active)
C#Cc1cccc(Nc2ncnc3ccc(-c4cncc(NS(C)(=O)=O)c4)cc23)c1,55.9%,20.7%,30.6%,35.2%,4.32% (active),26.8%,-75.7% (active),33.4%,7.21% (active),41.4%
Cc1cc(Cl)ccc1Nc1nc(C(F)(F)F)ccc1C(=O)N/N=C/c1ccc([N+](=O)[O-])cc1,-1.51% (active),-26.6% (active),-12.2% (active),22.7%,-13.9% (active),-43.7% (active),84.7%,12.6%,7.3% (active),5.64% (active)
COc1cc(-c2cc(-c3ccc(N(C)C)cc3)nc(N3CCC(O)CC3)c2C#N)cc(OC)c1OC,-41.1% (active),2.08% (active),-17.2% (active),30.2%,12.9%,12.7%,-99% (active),-26.8% (active),-0.767% (active),-28.7% (active)
COc1cc(CNC(=O)/C=C/C=C/c2ccc3c(c2)OCO3)ccc1OCc1cn(-c2ccc(C)c(C)c2)nn1,81.3%,91.6%,88.4%,79.5%,86.3%,75.1%,81.7%,56.9%,88.1%,54.1%
CCOc1nc(-c2ccccc2)cc2c(O)c(C(=O)NN)[nH]c(=O)c12,106%,114%,86.4%,106%,106%,83%,105%,106%,101%,99.8%
CCC(C)N(c1ccc(Cl)cc1)c1nc(-c2ccc(Br)cc2)cs1 (stereo not given),97.7%,106%,102%,105%,98%,99.9%,104%,87.2%,93.3%,111%
CO[C@H]1/C=C(/C)CCC[C@H](C)[C@H](O)[C@@H](C)C(=O)C(C)(C)[C@@H](O)CC(=O)O[C@@H]1/C(C)=C/c1csc(C)n1,16.3%,-4.27% (active),-32.1% (active),31.2%,15.4%,26.6%,20.6%,36.8%,14.3%,39.6%
CC(=O)OC[C@]12CCC(C)(C)C[C@H]1[C@@]1(O)[C@H](O)C[C@@H]3[C@@]4(C)CCCNC(C)(C)[C@@H]4CC[C@@]3(C)[C@]1(C)CC2,111%,109%,115%,97.4%,107%,102%,99.9%,105%,106%,108%
O=C1/C(=C/c2ccc(-c3ccc(Br)cc3)o2)SC(=S)N1CCc1ccc(O)cc1,78.9%,76.8%,37.9%,85.5%,78.9%,61.3%,92.5%,49.6%,71.7%,103%
Oc1ccc(CN2CCC(N3CCCCC3)CC2)c2cccnc12,18%,105%,25.4%,23.7%,17.6%,17.9%,-29.4% (active),14.9%,17.8%,33.4%
Brc1ccc(-n2cc(-c3nn[nH]n3)c(-c3cccs3)n2)cc1,95.3%,113%,92.5%,90.9%,93%,98.9%,101%,92.7%,101%,103%
Cc1cccc(N2CCN(CC(O)COc3ccc(Cl)cc3)CC2)c1 (stereo not given),97.4%,114%,104%,98.3%,95.7%,91.9%,97.4%,96.4%,97.6%,117%
CCCCC(=O)Nc1ncc(Cc2ccc(Cl)cc2)s1,40.3%,28.6%,46.5%,77.2%,65.6%,80.9%,80.3%,49.6%,64.8%,74.2%
C[C@@H]1CCC[C@H]1CC(N)C(=O)O (stereo not given in full),90.6%,116%,103%,117%,114%,96.8%,98.5%,116%,91.3%,108%
CCN(CC)CCOc1ccc(C(=C(C)c2ccc(Cl)cc2)c2ccc(OCCN(CC)CC)cc2)cc1,-76.9% (active),-74.8% (active),-92.6% (active),-81.8% (active),-81.6% (active),-59.3% (active),-98% (active),-78.1% (active),-88.5% (active),-88.5% (active)
COC(=O)c1c2c(c(C)[n+]([O-])c1C)C(=O)C(NCc1ccc(Cl)cc1)=CC2=O,39.6%,9.34% (active),131%,84.4%,57.2%,33.5%,29.9%,6.15% (active),45.8%,95.7%
N#CC1CCc2c(c(-c3cn[nH]c3C(F)(F)F)nc3c(F)cc4[nH]ncc4c23)C1 (stereo not given),86.1%,42.1%,-4.91% (active),32.7%,28.9%,43.6%,6.54% (active),8.91% (active),17.1%,24.9%
COc1ccc(CC(C#N)c2cc3ccccc3[nH]2)cc1 (stereo not given),91.5%,96.5%,78.2%,92.8%,89.3%,75.6%,91.6%,75%,92%,95%
COP(=O)(OC)C(C)(C)CC(=O)CC(C#N)(C#N)C(C#N)C#N,93.3%,107%,98.2%,99.3%,97.3%,92.5%,101%,96.1%,100%,104%
COc1ccc2c(c1)c(-c1noc(C(=O)c3cn(C)c4ccc(Br)cc34)n1)cn2C,113%,92.5%,101%,102%,101%,95.3%,100%,93%,96.8%,117%
S=C1CCSC(=S)N1CCCN1C(=S)CCSC1=S,51.4%,67.8%,70%,89.7%,83.2%,69.1%,91.5%,50.4%,38.2%,86.6%
Cc1ccc(NC(=S)NNC(=S)NNc2ccccc2)cc1C,103%,104%,107%,106%,96.8%,55.7%,95.7%,104%,106%,115%
COc1cc(-c2nc(SCCC(C)C)nc(Nc3ccccc3Cl)c2C#N)cc(OC)c1OC,93%,89.1%,89.3%,98.9%,106%,81.4%,89.2%,81%,101%,98.8%
O=Nc1c(-c2c(O)[nH]c3ncccc23)[nH]c2ccccc12,33.9%,102%,31.2%,96.4%,67.3%,67.7%,72.3%,56.7%,44.5%,75.3%
O=S(=O)(Nc1ccccc1)c1ccc(C2CC3(Cl)C(Cl)=C(Cl)C2(Cl)C3(Cl)Cl)cc1 (stereo not given),50.6%,35.2%,69.6%,77.6%,39.8%,13.5%,60.7%,43.6%,39%,68.3%
COc1cc(-c2cc(-c3cccs3)c(C#N)c(N3CCOCC3)n2)cc(OC)c1OC,25.2%,22.2%,69.2%,95.2%,52.9%,67%,45.7%,63.6%,81.5%,91.4%
